Rows were chosen to be rich in hits. Some 11% of all compounds tested hit in one or more screens of this group.
Pf growth 96h – inhibits malaria parasite growth, 96 h; Potency, µM (titrated, usually from 28.7 µM), usual class: inhibitors; actives 6.9% (n = 320,000); AID 504834; P. falciparum luciferase reporter growth, 96 h
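Two parasite generations (96 h, 37 C, 5% CO2) of compound exposure in infected erythrocytes (0.05% parasitemia, 2% hematocrit). Luciferase-reporter P. falciparum; decreased luminescence indicates inhibited growth, aimed at apicoplast-acting delayed death.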
NS1 function inh – blocks influenza NS1 protein function. Potency, µM (titrated, usually from 46.1 µM). actives 0.4% (n = 270,000); calls by dose curve; further: actives are rising curves; nearly all actives have a fitted effect of over 50% in size
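Read-out: OD600 growth recovery of NS1-expressing budding yeast. Cells grown overnight at 30C in -URA glucose medium, washed, resuspended and diluted 1:100 in 2% galactose assay medium, pH 6.0. Same strain lacking NS1 served as positive control.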
Sm TGR block – blocks Schistosoma mansoni thioredoxin glutathione reductase. Q962Y6. purified TGR, DTNB reduction, TNB absorbance 405 nm. Potency, µM (titrated, usually from 114 µM), most hits filed as inhibitors. actives 3% (n = 360,000); further: nearly all actives have a fitted effect of over 60% in size
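TGR 20 nM + NADPH 100 uM (dispensed conc.), cpd preinc 15 min RT; start with NADPH (500 uM addition) then DTNB (15 mM addition). Kinetic TNB absorbance, 405 nm filter. Four-parameter Hill fit across titration.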
Pf growth 48h – P. falciparum growth inhibition at 48 hours (one generation); Potency, µM (doses to about 28.7 µM), actives largely listed as inhibitors; AID 504832; P. falciparum luciferase growth in erythrocytes, 48 h; actives 5.9% (n = 310,000)
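Read-out is firefly luciferase luminescence from an integrated reporter in P. falciparum, so falling signal marks reduced parasite growth. Infected erythrocytes were at 2% hematocrit and 0.1% parasitemia (final) in Albumax-supplemented RPMI 1640.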
AMA1 RON2 block – AMA1-RON2 (P. falciparum) interaction inhibition. AlphaScreen AMA1-biotinylated RON2 peptide binding. Potency, µM (top dose mostly 58.2 µM), actives largely listed as inhibitors. actives 0.2% (n = 360,000); further: nearly all actives have a fitted effect of over 45% in size
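AMA1 (3D7) with his tag at 25 nM final met compounds first, then biotinylated RON2 peptide at 25 nM; detection used donor plus acceptor beads, 10 µg/mL apiece, read by AlphaScreen after 30 min at room temperature.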
Hits are given with their value. Unless noted, the call rests on the fitted dose curve; in most records, active means well fitted curve in the direction sought with a large enough effect; inconclusive means small, poorly fitted or top-dose-only effect, or another doubt; inactive means no such curve, though single readings can be large; an effect the other way counts as inactive or inconclusive.

For CCCCOc1ccc(CN2CCSCC2)cc1 the results were Pf growth 96h inactive, NS1 function inh inactive, Sm TGR block inactive, Pf growth 48h inactive and AMA1 RON2 block inconclusive.
O=C(O)C[C@@H](C(=O)O)C1c2ccccc2-c2ccccc21 was read as NS1 function inh inactive.
For Clc1ccc(-c2csc(N/N=C/c3ccc4c(c3)OCO4)n2)cc1 the results were Pf growth 96h inconclusive, NS1 function inh inactive, Sm TGR block inactive, Pf growth 48h inconclusive and AMA1 RON2 block inactive.
Screening COc1cc(C(=O)OCC(=O)N2CCC(C)CC2)cc2c1OCCO2 returned Pf growth 96h inactive, Sm TGR block inactive, Pf growth 48h inactive and AMA1 RON2 block inactive.
S=C(c1cn(CCOc2ccccc2)c2ccccc12)N1CCCC1 was read as Pf growth 96h inconclusive, NS1 function inh inactive, Sm TGR block inactive, Pf growth 48h 11.7µM and AMA1 RON2 block inactive.
CCN(CC)CCNc1ccc(CO)c2sc3ccccc3c(=O)c12 was read as Pf growth 96h 2.94µM, NS1 function inh inactive, Sm TGR block inactive, Pf growth 48h 3.7µM and AMA1 RON2 block inactive.
`Cc1ccc(-c2c(C(=O)N/N=C/c3ccoc3)nnn2-c2nonc2N)cc1` gave Pf growth 96h 3.3µM, NS1 function inh inactive, Sm TGR block inactive, Pf growth 48h 9.3µM and AMA1 RON2 block inactive.
Screening CCC(C)Sc1oc(-c2ccco2)nc1S(=O)(=O)c1ccc(Cl)cc1 (stereo unspecified) returned Sm TGR block inactive.
For CCN(CC)CCCn1c2c(c(SCC(=O)Nc3cccc(C(C)=O)c3)nc1=O)CCC2 the results were Pf growth 96h inconclusive, Sm TGR block inactive, Pf growth 48h inactive and AMA1 RON2 block inactive.
`CCC1(c2ccccc2)NC(=O)N(CC(=O)Nc2cc(S(=O)(=O)N3CCCCCC3)ccc2OC)C1=O` (stereo unspecified) gave Pf growth 96h 7.4µM, Sm TGR block inactive, Pf growth 48h 9.3µM and AMA1 RON2 block inactive.
For NC(N)=NCCCC(NC(=O)c1ccccc1)C(=O)Nc1ccc([N+](=O)[O-])cc1 (stereo unspecified) the results were Pf growth 96h 9.3µM, Sm TGR block inactive, Pf growth 48h inconclusive and AMA1 RON2 block inactive.
For O=C(C[n+]1cccc(CNC(=O)c2ccc(OC(F)F)cc2)c1)Nc1ccccc1Cl the results were Pf growth 96h inconclusive, NS1 function inh inactive, Sm TGR block inactive, Pf growth 48h 13µM and AMA1 RON2 block inactive.
For Cc1cccc(N2CCN(C(=S)Nc3ccc4nc(N5CCN(C)CC5)cc(C)c4c3)CC2)c1C the results were Pf growth 96h inconclusive, Sm TGR block inactive, Pf growth 48h 12µM and AMA1 RON2 block inactive.
Screening O=C(c1ccc(S(=O)(=O)Cc2cc(F)ccc2F)c([N+](=O)[O-])c1)N1CCOCC1 returned AMA1 RON2 block inactive.
`Cn1c(-c2ccc(S(=O)(=O)N3CCCC3)cc2)csc1=Nc1ccc(Cl)c(Cl)c1` gave Sm TGR block 8.9µM.
`CCc1ccc2nc(/N=C(\N)NC(=O)c3ccccc3)nc(C)c2c1` gave Pf growth 96h 10µM, NS1 function inh inactive, Sm TGR block inactive, Pf growth 48h 9.3µM and AMA1 RON2 block inactive.
OCCCNC(=S)Nc1ccc(Br)cc1Cl was read as Pf growth 96h inactive, NS1 function inh inactive, Sm TGR block 3.2µM, Pf growth 48h inactive and AMA1 RON2 block inactive.
CCOC(=O)c1ccc2[nH]cc(C(C)=O)c(=O)c2c1 was read as Pf growth 96h inactive, NS1 function inh inactive, Sm TGR block inactive, Pf growth 48h 4.7µM and AMA1 RON2 block inactive.
`CCc1ccccc1NC(=O)N1CCc2cc(OC)c(OC)cc2C1CC(=O)OC` (stereo unspecified) gave Sm TGR block inactive.
`CN(Cc1ccon1)C(=O)c1ccc2nc(Cc3cccc(Cl)c3)oc2c1` gave Pf growth 96h 13µM, NS1 function inh inactive, Sm TGR block inactive, Pf growth 48h inactive and AMA1 RON2 block inactive.
`CCc1cccc(C)c1NS(=O)(=O)Cc1ccccc1` gave Pf growth 96h inconclusive, NS1 function inh inactive, Sm TGR block inactive, Pf growth 48h inconclusive and AMA1 RON2 block inactive.
`FC(F)(F)c1cccc(Cc2noc(CN3CCCC(CN4CCCC4)C3)n2)c1` (stereo unspecified) gave Pf growth 96h 9.3µM, NS1 function inh inactive, Sm TGR block inactive, Pf growth 48h 2.6µM and AMA1 RON2 block inactive.
`CCn1cc(/C=C(\NC(=O)c2ccccc2)C(=O)N2CCOCC2)c2ccccc21` gave Pf growth 96h inactive, NS1 function inh inactive, Sm TGR block inactive, Pf growth 48h inactive and AMA1 RON2 block inactive.
`CCN(CC)C(=O)COc1ccc(/C=C(\C#N)S(=O)(=O)c2ccccc2)cc1OC` gave Pf growth 96h 9.3µM, NS1 function inh inactive, Sm TGR block inactive, Pf growth 48h inactive and AMA1 RON2 block inactive.
`O=C(CCn1nnnc1CN1CCOCC1)N1CCC(c2ccccc2F)C1` (stereo unspecified) gave Pf growth 96h inactive, NS1 function inh inactive, Sm TGR block 25.1µM, Pf growth 48h inactive and AMA1 RON2 block inactive.
CC1=C(C(N)=O)C(c2cccs2)n2nc(-c3cccc(C)c3)nc2N1 (stereo unspecified) was read as Pf growth 96h 10.4µM, NS1 function inh inactive, Sm TGR block inactive, Pf growth 48h inactive and AMA1 RON2 block inactive.
For CCOC(=O)Cc1csc(NC(=O)CSc2nnc(C3CC3)n2C)n1 the results were Pf growth 96h 13µM, NS1 function inh inactive, Sm TGR block inactive, Pf growth 48h inactive and AMA1 RON2 block inactive.
COc1cc([N+](=O)[O-])ccc1NC(=O)Cc1ccccc1 was read as Pf growth 96h inactive, NS1 function inh inactive, Pf growth 48h inactive and AMA1 RON2 block inactive.
`COC(=O)c1cc(C)nc2c1C(=O)C(=O)C=C2N1CCOCC1` gave Pf growth 96h inactive, NS1 function inh inactive, Sm TGR block inconclusive, Pf growth 48h 13µM and AMA1 RON2 block inconclusive.
CCOC(=O)c1cnc(-c2ccccc2)nc1Oc1ccc(OC)cc1 was read as Pf growth 96h 5.2µM, NS1 function inh inactive, Sm TGR block inactive, Pf growth 48h 8.3µM and AMA1 RON2 block inactive.
`Cc1cccc(N2CCN(CC(=O)N(C3CCCC3)C3CCS(=O)(=O)C3)CC2)c1C` (stereo unspecified) gave Pf growth 96h inconclusive, Sm TGR block inactive, Pf growth 48h 10µM and AMA1 RON2 block inactive.
CC(=O)Nc1cccc(NC(=O)CSc2ccc(-c3ccco3)nn2)c1 was read as Pf growth 96h 9.3µM, NS1 function inh inactive, Sm TGR block 14µM, Pf growth 48h inconclusive and AMA1 RON2 block inactive.
N#CCC(=O)Nc1ccc(C(=O)OCC(=O)N(Cc2ccccc2)C2CCS(=O)(=O)C2)cc1 (stereo unspecified) was read as Pf growth 96h inconclusive, NS1 function inh inactive, Sm TGR block inactive, Pf growth 48h inactive and AMA1 RON2 block inactive.

From PubChem
